Compounds with a hit are over-represented: about 2.4% of the library has one in this group of screens.
D2 ag-1 = HTS Assay for Allosteric Agonists of the Human D2 Dopamine Receptor: Primary Screen for Agonists. HEK293 T-REx D2 cells, calcium flux agonist mode. activation, % at 2 µM. actives 0.53% (n = 340,000). AID 485358, 2010;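 active = activation over 3 SD above normal in the single-dose calcium agonist read, cut at about 30% in these data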
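Agonism is scored from calcium flux in a force-coupled, inducible HEK293 cell line expressing D2, read kinetically for 180 s after compound addition against dopamine controls.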
D2 antagonist = HTS Assay for Allosteric Antagonists of the Human D2 Dopamine Receptor: Primary Screen for Antagonists. HEK293 TREx D2 cells, calcium flux, dopamine EC80. inhibition, % at 10 µM. actives 2% (n = 340,000); in the data active = inhibition above about 30%; inactive = below that, where a call was filed
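Compounds are added to dye-loaded, induced HEK293 T-REx cells coupled to calcium release via D2; after a 3 min kinetic read an EC80 dopamine stimulus is given and fluorescence is recorded for 3 more min.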
D2 PAM-1 = Beta-Arrestin HTS for Positive Allosteric Modulators of the Human D2 Dopamine Receptor: Potentiators | D(2) dopamine receptor (Homo sapiens), P14416 | DiscoveRx D2 beta-arrestin cells, luminescence, 90 min; 100% = 57 uM dopamine signal | potentiation, % (no concentration beside the values) | actives 0.23% (n = 360,000); in the data active = potentiation above about 50%; inconclusive = mostly about 30% to 49%
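PathHunter beta-arrestin assay in DiscoveRx D2 cells. Compounds were added with an EC20 of dopamine (50 nM final) for 90 min at 37 deg C. Luminescence was read 1 h after detection reagent, with 57 uM dopamine as the EC100 control.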
D2 PAM-2 = HTS Assay for Positive Allosteric Modulators of the Human D2 Dopamine Receptor: Primary Screen for Potentiators. D(2) dopamine receptor (Homo sapiens), P14416. HEK293 T-REx D2, calcium flux, EC20 dopamine potentiation. potentiation, % at 10 µM. actives 0.34% (n = 340,000);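 active = potentiation over 3 SD above the plate norm, cut at about 30% in these data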
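Cells plated with tetracycline inducer and held overnight at 30 C; calcium dye loaded 30–90 min at room temperature; baseline taken, compound added and read 180 s; EC20 dopamine then added and read 180 s.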
D2 ag-2 = Beta-Arrestin HTS for Positive Allosteric Modulators of the Human D2 Dopamine Receptor: Agonists; AID 624465, 2012; DiscoveRx PathHunter D2 beta-arrestin, luminescence, 90 min; 100% = 57 uM dopamine signal; D(2) dopamine receptor (Homo sapiens), P14416; activation, % (test concentration not listed); actives 0.084% (n = 360,000); in the data active = activation above about 40%; inconclusive = between about 15% and that limit
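DiscoveRx PathHunter D2 beta-arrestin cells (2,100/well) attached overnight, then compound-stimulated 90 min at 37 C in HBSS/10 mM HEPES/0.1% Tween-20 buffer; beta-galactosidase complementation read by luminescence after 1 h at ambient temperature. Dopamine 57 uM final (EC100) as control.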
D3 ag = qHTS of D3 Dopamine Receptor Agonist: D3 Dopamine Receptor B-arrestin Agonist Confirmatory Assay; shares compounds with D2 ag-1; Potency, µM (top dose mostly 76.9 µM), usual class: activators; actives 4% (n = 2,300); AID 720506, 2013; DiscoveRx D3 beta-arrestin cells, luminescence, 90 min; also: nearly all actives have a fitted effect of over 70% in size
Target sequence (P35462 whole entry, looked up): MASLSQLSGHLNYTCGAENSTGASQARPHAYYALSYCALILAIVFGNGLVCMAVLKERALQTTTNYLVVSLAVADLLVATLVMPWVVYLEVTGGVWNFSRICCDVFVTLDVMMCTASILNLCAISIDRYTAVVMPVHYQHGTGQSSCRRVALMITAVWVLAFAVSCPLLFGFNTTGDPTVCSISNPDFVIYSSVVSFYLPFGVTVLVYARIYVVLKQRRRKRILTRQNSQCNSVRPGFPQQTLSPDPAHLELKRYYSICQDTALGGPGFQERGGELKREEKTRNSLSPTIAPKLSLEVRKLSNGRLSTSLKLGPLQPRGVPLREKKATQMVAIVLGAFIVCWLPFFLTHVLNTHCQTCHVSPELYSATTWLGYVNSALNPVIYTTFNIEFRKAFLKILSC
D2 ag-3 = qHTS of D3 Dopamine Receptor Agonist: D2 Dopamine Receptor B-arrestin Agonist Counterscreen; shares compounds with D2 ag-1; DiscoveRx PathHunter D2 beta-arrestin, luminescence, 90 min; response scale: percent relative to full dopamine signal; Potency, µM (titrated, usually from 76.9 µM), most hits filed as activators; actives 5.9% (n = 2,300); AID 720507, 2013; also: nearly all actives have a fitted effect of over 70% in size
Large screens that a line does not name were inactive (follow-up assays come after a bar, where shown). Unless noted, calls follow the shape of the dose curve; as a rule, active = well fitted activation curve with a large enough effect; inconclusive = small, poorly fitted or top-dose-only effect; inactive = flat fitted curve, though single readings scatter.

COc1ccc(C(=O)CC(SCC(NC(C)=O)C(=O)O)c2ccc(Cl)cc2)cc1OC (configuration not stated)	none
Cc1nn(-c2ccccc2)c(C)c1/C=N/N1CCN(c2ccccn2)CC1	none | D3 ag inconclusive | D2 ag-3 inactive
Cc1cccc(CNC(=O)c2ccc(Cn3c(=O)c4cccn4c4cccnc43)cc2)c1	none (no result: D2 antagonist, D2 PAM-1, D2 ag-2)
COc1ccc(OC)c(NC(=O)NNC(=O)COc2ccc([N+](=O)[O-])cc2)c1	none
COc1ccc(C(=O)OCC(=O)c2ccc(C3CCCCC3)cc2)cc1	none
Nc1nc(CN2CCN(c3ccc(F)cc3)CC2)nc(N2CCCc3ccccc32)n1	D2 ag-1 60, D2 antagonist 54 | D3 ag inactive | D2 ag-3 inactive
Cc1cccc(NC(=O)CCC(=O)N2CCOCC2)n1	none
Nc1c(Cl)ncnc1NCC(O)CO (configuration not stated)	none | D3 ag inactive | D2 ag-3 inactive
COc1ccc(CN2CCN(c3ccccn3)CC2)c(OC)c1C	none (no result: D2 ag-1, D2 antagonist, D2 PAM-2) | D3 ag inactive | D2 ag-3 inconclusive
CN(CCNC(=O)c1ccc(CS(=O)(=O)c2ccc(Br)cc2)o1)CCc1ccccc1	D2 ag-1 53 | D3 ag inactive | D2 ag-3 inactive
CCn1c(SCc2ccc([N+](=O)[O-])cc2)nnc1C(C)NC(=O)c1ccc(C)cc1 (configuration not stated)	none
CC1CCCCN1CCNC(=O)CN1C(=O)CSc2ccc(S(=O)(=O)N3CCCCC3)cc21 (configuration not stated)	none (no result: D2 ag-1, D2 antagonist, D2 PAM-2)
CNC[C@H](O)c1cccc(O)c1	D2 ag-1 77, D2 antagonist 91 | D3 ag inactive | D2 ag-3 inconclusive
COc1ccc(C(=O)NCC(=O)N2CC=C(c3ccccc3)CC2)cc1OC	none
CC(C)OCC(O)CS(=O)(=O)Cc1ccccc1 (configuration not stated)	D2 ag-1 57.7 | D3 ag inactive | D2 ag-3 inactive
COc1cc(Cl)c(C)cc1NC(=O)c1ccccc1NC(=O)CN1CCN(c2ccccn2)CC1	none (no result: D2 ag-1, D2 antagonist, D2 PAM-2)
O=C(NCc1n[nH]c(=O)c2ccccc12)C1CC(=O)N(c2ccc(Cl)cc2)C1 (configuration not stated)	none | D3 ag inactive | D2 ag-3 inactive
Nc1c(C(=O)c2cccs2)oc2ccccc12	none
O=C(NCCNC1CCC(c2ccccc2)CC1)c1cccs1 (configuration not stated)	D2 ag-1 50, D2 antagonist 48 | D3 ag inactive | D2 ag-3 inactive
Cc1cc(C(=O)NNC(=O)CCN2CCN(c3ccccc3)CC2)c2ccccc2n1	D2 ag-1 72, D2 antagonist 67 | D3 ag inactive | D2 ag-3 inconclusive
COc1ccc(OC)c(NC(=O)c2ccc(OCC(=O)N3CCOCC3)c(OC)c2)c1	none
O=C(c1cccc(S(=O)(=O)Nc2ccccc2Cl)c1)N1CCN(c2ccccc2O)CC1	none | D3 ag inactive | D2 ag-3 inactive
Cc1ccc(/C(N)=N/OC(=O)c2cc(-c3ccccc3)nc3ccccc23)cc1	none
CC(C)(C)Cc1c(-c2ccc(F)cc2)nc2ccc(Br)cn12	none (no result: D2 ag-1, D2 antagonist, D2 PAM-2)
Cc1ccc(NC(=O)CSCC(=O)Nc2cc(S(=O)(=O)N3CCOCC3)ccc2OC(C)C)cc1	none (no result: D2 ag-1, D2 antagonist, D2 PAM-2)
CC(C)Sc1ncnc2c1oc1ccccc12	none | D3 ag inactive | D2 ag-3 inactive
CCOC(=O)/C=C/[C@H]1CC(c2ccccc2)(c2ccccc2)CO1	none | D3 ag inactive | D2 ag-3 inactive
Cc1ccc(-c2c[n+](CC(=O)Nc3ccccc3C)c3n2CCC3)cc1	none
O=C(Nc1ccc(NC(=O)c2ccc([N+](=O)[O-])cc2[N+](=O)[O-])cc1)c1ccco1	D2 ag-1 47, D2 PAM-1 inconclusive | D3 ag inconclusive | D2 ag-3 inactive
CCCN1CCN(CCCNC(=O)c2ccc3c(=O)n(CCc4ccccc4)c(=O)[nH]c3c2)CC1	D2 ag-1 68, D2 antagonist 31 | D3 ag inactive | D2 ag-3 inactive
O=c1c2ccccc2nc(SCc2cc(F)cc3c2OCOC3)n1Cc1ccco1	none
CC(=O)c1ccc(OCC(O)CN2CCc3ccccc3C2)cc1 (configuration not stated)	D2 ag-1 43 | D3 ag inactive | D2 ag-3 inactive
Cc1cc(C)nc(-n2ncc3c2CC(c2ccccc2)CC3=O)n1 (configuration not stated)	D2 ag-1 48 | D3 ag inactive | D2 ag-3 inactive
CN(Cc1ccccc1)CC(O)COc1ccc(CNCCCOc2cccnc2)cc1 (configuration not stated)	none
Cc1c(OCC(=O)N[C@@H](Cc2ccccc2)C(=O)O)ccc2c3c(c(=O)oc12)CCC3	none
CCc1noc(C)c1C(=O)NNC(=O)c1cc(OC)c(OC)c(OC)c1	none
COc1cc(C2Nc3cccc4cccc(c34)N2)ccc1O	none
Cc1ccccc1NC(=O)CN1CCc2ccccc2C1	D2 ag-1 67.9, D2 antagonist 40.1, D2 ag-2 inconclusive | D3 ag inconclusive | D2 ag-3 inconclusive
OC[C@@H]1CN(Cc2ccccc2)C[C@H](n2cnc3c(N4CCN(c5ccccc5)CC4)ncnc32)O1	none (no result: D2 ag-1, D2 antagonist, D2 PAM-2)
Cc1cccc(C(=O)NCC(=O)N2CC=C(c3ccccc3)CC2)c1	none | D3 ag inactive | D2 ag-3 inactive
CC(C)Cc1nnc(NS(=O)(=O)Cc2ccccc2)s1	D2 antagonist 32.0
Cc1ccc(NC(=O)COC(=O)c2ccc3c(c2)OCCO3)cc1	none
Cc1ccc(NC(=O)CC(c2ccc(F)cc2)N2Cc3ccccc3C2=O)cc1C (configuration not stated)	none (no result: D2 antagonist, D2 PAM-1, D2 ag-2)
Cc1cc(C)cc(NC(=O)c2cc(C)nn2C)c1	D2 ag-1 33.8 | D3 ag inactive | D2 ag-3 inactive

Assay outcomes: PubChem BioAssay, National Center for Advancing Translational Sciences (NCATS)
